Laboratory results published in ChEMBL document CHEMBL3988442, “University of Dundee, Small-Polar-MMV Screening Library” (2021).
Screen size: about 48,000 compounds; about 13,000 (27%) showed an effect of 50% or more. This is one part of the list.

The compounds below were run on Wolbachia pipientis (assay: Anti-Wolbachia Cell-Based Screen). Conditions: 5 µM.
Type: functional
Parameters: scale not given: in the data most compounds retested in dose-response had high values

Compound | Percent Effect [%]
C=C(C)COc1cccc(CN(CC)Cc2noc(C)n2)c1 | -43.03
COCc1noc(-c2ccc(N3CCCCC3COC)nc2)n1 (stereo unspecified) | 2.136
OCc1cn(CC2CCN(C3CCSC3)CC2)nn1 (stereo unspecified) | -25.36
O=C([C@H]1COC[C@H]2CN(c3ccncn3)C[C@H]21)N1CCCC1 | -2.247
O=C(c1csc(-c2ncccn2)n1)N1CCN(C2CCCC2)CC1 | -8.107
Cn1ncc2c1C(COCC1CC1)CN(Cc1cccnc1)C2 (stereo unspecified) | -4.691
CC1=Nc2c(c(=O)[nH]n2C2CCCC2)C(c2cccc(O)c2)S1 (stereo unspecified) | 4.051
Cc1nnsc1C(=O)N1CCCC(n2nnc3cc(F)ccc32)C1 (stereo unspecified) | 86.87
CN(CCc1ccccn1)C(=O)Nc1cc(C(F)(F)F)c[nH]c1=O | 14.36
O=C(Nc1nncs1)N(Cc1cccc(F)c1)C1CC1 | -1.833
COC1COC2(CCN(C(=O)c3ccccc3F)CC2)C1 (stereo unspecified) | 91.89
COc1ccc(CC(=O)N2CCc3nc(C(=O)N(C)C)sc3CC2)cc1 | -11.26
COc1cccc(C)c1C(=O)N1C[C@@H](CN(C)C)[C@@H](CO)C1 | -2.46
O=C(CCn1ccc2ncccc2c1=O)N1CCCC1 | -7.075
N#Cc1ncn(CC(=O)N2CCCC2c2cccs2)n1 (stereo unspecified) | -17.52
CN1CCC(O)(CCNC(=O)[C@@]23CNC[C@@H]2CN(C2CCCC2)C3)CC1 | -8.037
CN1CCC(NC(=O)c2cc(Br)cc(Cl)c2O)C1=O (stereo unspecified) | 91.47
CN1CCO[C@@H]2CN(S(=O)(=O)c3ccccc3F)CC[C@@H]2C1.O=C(O)C(F)(F)F | -5.27
O=C(O)C(F)(F)F.O=C(c1cc[nH]n1)N1CC[C@@H]2CN(Cc3ccccc3)S(=O)(=O)[C@@H]2CC1 | -14
COc1cccc(S(=O)(=O)NC(=O)CCC2CCCC2)c1 | 93.05
Cc1ccc(NC(=O)N2CCOC(C)C2)cc1Cl (stereo unspecified) | 8.105
COCc1nccc(C2CCCN(Cc3cccc(F)c3)C2)n1 (stereo unspecified) | -13.68

Compound | Percent Effect [%]
CC(=O)N1CCN(C(=O)Cc2cnc(-c3c(Cl)cccc3Cl)s2)CC1 | 110.1
CCC(C)NC(=O)c1nnn(-c2ccc(Br)cc2)n1 (stereo unspecified) | 110.8
O=C(Cc1ccc2c(c1)OCO2)N1CCN(c2cnccn2)CC1 | -5.983
Cc1ccoc1C(=O)N1CC[C@H]2O[C@@H](C)C[C@H]2C1 | -21.6
CN1CC(c2cc(O)nc(NCc3cccc(F)c3)n2)CC1=O (stereo unspecified) | 104.4
Cc1ccc(Nc2c(C#N)c(=O)n(C)c(=O)n2C)cc1F | 8.024
COCCN(C)CCN1CC2(CCN(C3CCNCC3)CC2)OC1=O | 0.09435
Cc1ccc(CN2CCn3c(CNC(=O)c4cccn4C)cnc3C2)s1.O=C(O)C(F)(F)F | 57.4
CC(=O)N1CCC[C@H]1C(=O)N(C)CCCOc1ccccc1 | 16.69
Cc1cccnc1CN1CCN(Cc2ccc(-c3cc[nH]n3)o2)CC1 | 0.5837
Cn1c(Cn2ncc(N3CCCC3)cc2=O)nc2ccccc21 | 114.5
Cc1ncc(CNC(=O)c2oc3ccccc3c2CN(C)C)s1 | -2.973
O=S(=O)(NCC1CCN(c2ccccn2)CC1)c1ccccc1F | -4.881
Cc1nn(C)c(C)c1OCC(=O)NCC(O)c1ccccc1F (stereo unspecified) | -4.984
Cc1noc(C)c1CN1CC[C@H]2OCC[C@@H](C(=O)NCC3CC3)[C@H]2C1.O=C(O)C(F)(F)F | -0.6103
CCN(C)c1ncnc2c1CCN(C(=O)c1ccno1)CC2 | -25.29
Cc1cccc(C2(O)CCN(C(=O)c3ccc(N(C)C)cc3)CC2)c1C | -4.914
Cc1nn(CC(C)C)c(N(C)C)c1CNCc1ccccc1CO | 116.8
O=C(Nc1cccs1)N(CCO)CCOCC(F)(F)F | 5.099
O=S(=O)(Cc1nc(C2CC2)no1)c1cc(F)ccc1F | -10.78
CC(C)(N)C(=O)N1CCCC1c1cncc(Oc2ccc(F)cc2)n1 (stereo unspecified) | 9.255
CCCNC(=O)[C@@H]1CCCN1[C@@H](C(=O)NC)C1CC1.Cl | -3.59

Compound | Percent Effect [%]
O=C1CCCN1C1CCCN(CCn2cc(Cl)cn2)C1 (stereo unspecified) | 92.68
CCOC(=O)N1CCN(CC(=O)Nc2nnc(CC)s2)CC1 | -11.16
O=C(O)C(F)(F)F.O=C1CC(c2ccccc2)C2(CCN(CC3CC3)CC2)N1 (stereo unspecified) | -11.51
CC(=O)N1CCOC(Cc2cccc(C(F)(F)F)c2)C1 (stereo unspecified) | -10.28
O=C(NCCNC(=O)C1Cc2cc(F)ccc2O1)C1CCCCC1 (stereo unspecified) | 14.96
O=C(N[C@@H]1CNCCC[C@H]1O)c1ccc(OCCN2CCOCC2)cc1 | 0.8179
O=C(O)[C@@H]1CN(C(=O)Cc2ccccc2Cl)C[C@H]1C1CC1 | 117.2
CCCC1(CO)CCCN(C(=O)CNC(C)=O)C1 (stereo unspecified) | 72.22
COCC1c2nnn(CC3CC3)c2CCN1C(=O)c1sccc1C (stereo unspecified) | 4.054
Cn1c(CC2CCS(=O)(=O)C2)nnc1SCCOc1cccc(Cl)c1 (stereo unspecified) | -0.5002
Cc1ccc(F)c(N2CCCC(NS(=O)(=O)CCCF)C2=O)c1 (stereo unspecified) | -1.757
COc1ccccc1NC(=O)NCc1nnc(SC)n1C | 134.3
CSc1nccc(NCc2cc3n(n2)CCCN(C(=O)C2CCC2)C3)n1 | 104.3
CCCC(=O)NC1CCc2c(ccc(=O)n2Cc2csc(C)n2)C1.O=C(O)C(F)(F)F (stereo unspecified) | 92.99
O=C(O)C(F)(F)F.O=S(=O)(NCC1OCCc2cn(CC3CCOCC3)nc21)C1CC1 (stereo unspecified) | -11.9
CN(C)CCN1CCOCC2(CCCN(C(=O)c3ccccc3)C2)C1.O=C(O)C(F)(F)F.O=C(O)C(F)(F)F (stereo unspecified) | -4.449
COc1cccc(-c2noc(-c3ccc(NCC(C)O)nc3)n2)c1OC (stereo unspecified) | -13.68
c1cnnc(N2CCCC(NCc3cccc4c3OCO4)C2)c1 (stereo unspecified) | 3.932
Cc1nnc(NC(=O)N2CCCCC2CCO)s1 (stereo unspecified) | -9.567
CN(C)CCOCc1cncc2c1CCN(C1CCOCC1)C2.O=C(O)C(F)(F)F.O=C(O)C(F)(F)F.O=C(O)C(F)(F)F | 96.48
Cc1nc(-c2cccc(C(=O)O)c2)cc(C2CCCN(C(C)C)C2)n1 (stereo unspecified) | 109.5
Cc1noc(C)c1S(=O)(=O)N1CCC(Oc2ccccn2)CC1 | 2.267
